Compound activity from PubChem BioAssay.
SENP8 block-1: inhibitors of human SENP8 protease; Q96LD8; recombinant SENP8, Nedd8 substrate fluorescence; inhibition, % at 20 µM; actives 0.64% (n = 360,000); in the data active means inhibition mostly above about 40%, no sharp cut-off; inactive means mostly below about 27%
SENP8 block-2: SENP8 protease inhibition; AID 2540; actives 1.2% (n = 330,000); inhibition, % at 10 µM; purified SENP8, Z-RLRGG-aminoluciferin cleavage, luminescence; Q96LD8; in the data active means inhibition above about 50%
SENP7 block: inhibitors of human SENP7 protease | Q9BQF6 | recombinant SENP7, Z-RLRGG-aminoluciferin luminescence, 40 min | inhibition, % at 5 µM | actives 1.5% (n = 330,000) | AID 434973;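 active means inhibition above about 50% at the single test dose, limit read from the data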;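 further: plate controls were DMSO with enzyme for no effect and no enzyme buffer wells for full effect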
AHR activator: activators of human aryl hydrocarbon receptor. P35869. AHR-responsive luciferase reporter cells, luminescence. activation, % at 5 µM. actives 2.5% (n = 320,000). AID 2796; in the data active means activation above about 47%;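 further: 0% = vehicle wells and 100% = reference agonist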
Target sequence (P35869 whole entry, looked up): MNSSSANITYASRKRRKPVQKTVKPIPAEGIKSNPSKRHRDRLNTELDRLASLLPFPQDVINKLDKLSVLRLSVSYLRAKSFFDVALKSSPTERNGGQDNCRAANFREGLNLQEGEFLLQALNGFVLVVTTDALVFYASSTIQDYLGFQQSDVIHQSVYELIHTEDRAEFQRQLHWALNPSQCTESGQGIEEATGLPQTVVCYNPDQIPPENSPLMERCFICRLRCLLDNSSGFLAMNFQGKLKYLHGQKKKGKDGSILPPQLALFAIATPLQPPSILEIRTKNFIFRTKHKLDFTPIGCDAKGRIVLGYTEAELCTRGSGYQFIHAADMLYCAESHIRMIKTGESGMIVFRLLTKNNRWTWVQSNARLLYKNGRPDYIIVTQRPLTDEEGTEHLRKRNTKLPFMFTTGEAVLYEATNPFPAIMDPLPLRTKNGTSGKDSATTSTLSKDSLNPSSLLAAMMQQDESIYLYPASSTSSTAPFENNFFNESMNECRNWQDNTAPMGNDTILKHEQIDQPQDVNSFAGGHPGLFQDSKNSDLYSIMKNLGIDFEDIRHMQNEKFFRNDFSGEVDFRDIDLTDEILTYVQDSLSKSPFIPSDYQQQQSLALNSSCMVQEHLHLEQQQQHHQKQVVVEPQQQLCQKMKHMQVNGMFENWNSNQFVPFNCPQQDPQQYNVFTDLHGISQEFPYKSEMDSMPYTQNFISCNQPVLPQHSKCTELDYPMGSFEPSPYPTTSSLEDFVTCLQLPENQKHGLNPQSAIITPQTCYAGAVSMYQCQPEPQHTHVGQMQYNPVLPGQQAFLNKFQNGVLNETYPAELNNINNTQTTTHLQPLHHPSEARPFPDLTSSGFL
SENP6 block: blocks the human protease SENP6. Recombinant SENP6 catalytic domain, aminoluciferin luminescence. inhibition, % at 10 µM. Q9GZR1. actives 1.8% (n = 330,000);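 active means inhibition above about 50% at the single tested dose, limit read from the data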;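 further: plate controls were DMSO wells with enzyme for no effect and DMSO wells lacking enzyme for full effect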
EBI2 block: antagonists of human EBI2 receptor; inhibition, % at 5 µM; EBI2 beta-arrestin recruitment, luminescence, 7a,25-OHC stimulated; P32249; actives 0.81% (n = 360,000); in the data active means inhibition above about 38%;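 further: enzyme fragment complementation signal reports receptor beta-arrestin coupling in cells; 0% = agonist plus DMSO wells and 100% = wells without agonist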
* marks the source's active call; other numbers are inactive results; i = inactive; nt = no result shown. Shown are actives, neighbours in structure and some others; about 5% of the full set was active somewhere.

SMILES	SENP8 block-1	SENP8 block-2	SENP7 block	AHR activator	SENP6 block	EBI2 block
CC(=O)Nc1nc(-c2ccccc2)nc(-c2ccccc2OC(C)=O)n1	6	2	9	75*	-2	11
CCOc1ccccc1NC(=O)Cn1[nH]c(=O)c2ccccc2c1=O	6	10	0	64*	-6	7
CCOc1ccccc1C(=O)Nc1cc(C)ccc1NC(=O)c1ccco1	-7	-7	-5	68*	5	12
S=C1NCCOCCNC(=S)NCCOCCOCCN1	15	0	1	-1	-7	6
N#CCC(=O)N1CC2(CC(c3cccc(NC(=O)COc4ccc(Cl)cc4)c3)=NO2)C[C@@H]1C(N)=O (stereo partly specified)	2	23	4	0	29	5
COc1ccccc1C(=O)NNC(=S)NC(=O)c1sc2ccccc2c1Cl	0	-1	2	48*	17	3
O=C(Nc1ccc(O)cc1)C1CCCN1S(=O)(=O)c1ccc(F)cc1 (stereo unspecified)	11	-9	11	79*	-12	-11
Oc1ccc2ccccc2c1C=NCc1cn2ccsc2n1	-21	-10	-6	66*	-7	-1
O=C(O)c1[nH]c2ccc(Cl)cc2c1CC(=O)N1CCN(C(=O)c2ccco2)CC1	6	-12	-8	5	-3	-1
CC1CCN(c2ccc([N+](=O)[O-])cn2)CC1	5	-11	-7	-2	-28	-3
Clc1ccc(N=c2ssnc2Cl)nc1	37	9	11	21	40	85*
CCOC(=O)c1cc2c(c(-c3cccc(-c4cc5ccccc5o4)c3)n1)[C@@H](CCO)N(S(=O)C(C)(C)C)C2 (stereo partly specified)	-12	nt	nt	nt	nt	-9
Cn1cccc1CNC(=O)Nc1ccc(Cl)cc1	15	-17	4	75*	-14	-5
CC(C)n1c(CN(C)c2ccccc2)nc2ccccc21	5	-9	15	5	-22	-3
CCN(CC)C(=O)CSc1nnc2cc(C)c3ccccc3n12	-89	-2	4	52*	-5	-10
O=C(Nc1ccccc1F)c1ccc(CSc2ccccc2)o1	18	-4	7	4	29	-11
Cc1cccnc1NC(=O)Nc1ccccc1	24	-12	0	4	-16	0
CCN1C[C@@H]2[C@@H]3C(=O)N(Cc4ccccc4)C(=O)[C@@H]3[C@](Cc3ccccc3)(C1=O)N2C(=O)c1ccc(C(F)(F)F)cc1	4	nt	nt	nt	nt	-1
Cc1nc(NC(=O)c2ccc(F)cc2)nc2cc3c(cc12)OCO3	-47	0	4	65*	-9	4
O=C(CSc1nc(-c2cccs2)cc(C(F)(F)F)n1)Nc1cc(OCC(F)(F)C(F)F)cc([N+](=O)[O-])c1	20	-4	-8	1	-5	17
COc1ccc(CNc2ncc(-c3ccc(F)cc3)n2C)c2ccccc12	-7	-5	-5	61*	6	4
O=S(=O)(Nc1ncnc2sc3c(c12)CCC3)c1ccc(Cl)s1	-438	6	-3	48*	-2	8
CCC(c1nnnn1-c1c(C)cccc1C)N1CCN(c2ccccn2)CC1 (stereo unspecified)	-8	nt	nt	nt	nt	9
O=C(CCSc1ccc(Cl)cc1)NC1CCCCC1	18	1	8	1	2	29
O=C(NCCN1CCC(n2c(=O)[nH]c3ccccc32)CC1)c1ccncc1	27	nt	nt	nt	nt	0
SMILES	SENP8 block-1	SENP8 block-2	SENP7 block	AHR activator	SENP6 block	EBI2 block
O=C(NCc1ccccc1)c1ccc(CS(=O)Cc2cccc(Cl)c2)o1 (stereo unspecified)	5	nt	nt	nt	nt	1
OC(c1cccc(CN2CCCCC2)c1)c1ncc(-c2ccccc2Cl)[nH]1 (stereo unspecified)	15	nt	nt	nt	nt	-4
Cc1cccc(OCCSc2nc3ccccc3n2CC(=O)O)c1	6	-5	-3	-1	-9	-9
CC(Nc1cccc2ccccc12)C(=O)N/N=C/c1ccc([N+](=O)[O-])cc1 (stereo unspecified)	-40	4	46	24	81*	3
Cc1cc(C)nc(/N=C(\N)N2CCCCCC2)n1	14	3	-3	5	-1	-10
COc1ccccc1NC(=O)c1oc2ccccc2c1NC(=O)C1CC1	-43	-1	0	64*	-6	-10
CCOC(=O)C1(CCCc2ccccc2)CCN(C(=O)CCc2cnn(C)c2)CC1	15	-2	-7	1	-8	4
COc1ccc(NC2=Nc3ccccc3CC2)cc1	24	12	4	9	28	-4
N#C/C(=C\N1CCCCC1)S(=O)(=O)c1ccc(Cl)cc1	14	-10	14	0	-10	-12
COc1ccc([C@H]2CC(=O)C=C(c3cccc(C(C)C)c3)C2)cc1	16	4	9	5	-1	4
COC(=O)CCNC(=O)Cc1ccc(S(=O)(=O)N2CCCCC2)s1	-7	-2	12	nt	-20	6
Cc1oc(-c2ccccc2Cl)nc1CS(=O)(=O)CC(=O)N1CCOCC1	0	1	9	-3	-16	-6
O=[N+]([O-])c1cccc(-c2cn(-c3ccccc3)c(=S)[nH]2)c1	16	-7	6	74*	6	5
O=C1/C(=C\c2ccc(-c3ccccc3Cl)o2)SC(=S)N1CC1CCCO1 (stereo unspecified)	44*	-18	5	7	9	31
CC(=O)Nc1nn(C)c2nc3cc(C)ccc3cc12	-460	2	-3	71*	4	-2
CN(Cc1ccccc1)C(=O)c1ccc(NC(=O)Cc2ccc(NC(=O)C3CCCN(C(=O)C4CC4)C3)cc2)cc1 (stereo unspecified)	8	nt	nt	nt	nt	-13
CC1(C)CC(c2nc(-c3ccc([N+](=O)[O-])cc3)cs2)CCO1 (stereo unspecified)	1	-3	-1	1	-18	29
Cc1ccc(NC(=O)c2c(F)cccc2Cl)cc1S(=O)(=O)N1CCOCC1	-1	10	2	-1	-6	0
COc1ccc(C(=O)/C=C/c2ccccc2)c(O)c1	-1	-24	-15	9	-14	34
COc1ccc(C)cc1NC(=O)c1cnc2n(c1=O)CCS2	-20	-2	8	24	-6	3
O=c1[nH]nc(SCc2ccccc2)n1C1CC2C=CC1C2 (stereo unspecified)	9	1	5	-7	-22	7
Cn1c(CNc2ccccc2)nc2ccccc21	-4	-16	-2	65*	18	1
Cc1ccc(S(=O)(=O)Cn2nnnc2C(C(C)C)N2CCc3ccccc3C2)cc1 (stereo unspecified)	64*	1	10	14	29	4
Cc1nc2scc(-c3ccc(C(C)C)cc3)c2c(=O)n1N	10	-5	9	1	14	16
Cc1c(C(=O)NCC2CCCO2)cccc1[N+](=O)[O-] (stereo unspecified)	16	1	0	0	-21	-19
Cc1sc(NC(=S)NC(=O)C2CCCCC2)c(C(N)=O)c1C	-57	-8	8	56*	-6	-7
CCOC(=O)c1c(/N=C/N(C)C)sc(C)c1C	1	-2	-2	1	7	-15
